Assay results from PubChem BioAssay (NCI).
The panel holds about 79,000 compounds, 15% with a hit somewhere; the sample as a whole holds those more often. Active and inactive are the calls of the source. Rule as the data show it: active = growth inhibition above about 70%; inactive = the rest.

What was measured:
[1] = NCI Yeast Anticancer Drug Screen. Data for the rad52 strain (AID 147);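 also: 0% = growth of vehicle-treated control cultures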; conditions: S. cerevisiae rad52 mutant growth inhibition, hits give high values
In short: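 Measured: yeast growth inhibition. System: strain with a defined DNA damage repair alteration. Reference: vehicle-treated control cultures.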

[2] = NCI Yeast Anticancer Drug Screen. Data for the wt1 strain (AID 149);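 also: 0% = growth of vehicle-treated wt1 cultures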; conditions: S. cerevisiae wt1 strain (SPY 50644) growth inhibition, hits give high values
In short: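 Compounds are added to wt1 yeast cultures. Growth is then measured. Inhibition is expressed relative to vehicle-treated controls.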

[3] = NCI Yeast Anticancer Drug Screen. Data for the rad50EPP+ strain (AID 151);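 also: 0% = growth of vehicle-treated control cultures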; conditions: S. cerevisiae rad50 mutant strain, hits give high values
In short: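 One strain with a rad50 alteration (rad50EPP+) was compound-treated, its growth then compared to that of vehicle controls.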

[4] = NCI Yeast Anticancer Drug Screen. Data for the mgt1 strain (AID 153); conditions: S. cerevisiae mgt1 mutant growth inhibition, hits give high values
In short: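 After exposure of the mgt1 yeast mutant to compound, growth was measured and reported as inhibition compared with vehicle controls.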

[5] = NCI Yeast Anticancer Drug Screen. Data for the rad50 strain (AID 155);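 also: 0% = growth of vehicle-only cultures of the same strain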; conditions: S. cerevisiae rad50 strain growth inhibition, hits give high values
In short: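 Inhibition values express reduced yeast growth in compound-treated cultures relative to vehicle-treated controls.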

[6] = NCI Yeast Anticancer Drug Screen. Data for the mec2-1 strain (AID 157); conditions: S. cerevisiae mec2-1 strain, hits give high values
In short: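 Test agents were screened against the mec2-1 yeast strain, with defined DNA repair or cell cycle alteration. Growth was scored as inhibition against vehicle-only controls.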

[7] = NCI Yeast Anticancer Drug Screen. Data for the rad14 strain (AID 159);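 also: 0% = growth of vehicle-treated control cultures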; conditions: S. cerevisiae rad14 strain growth inhibition, hits give high values
In short: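 A mutant yeast strain defective in DNA damage repair is treated with compound; inhibition of its growth is scored against untreated, vehicle-exposed cultures.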

[8] = NCI Yeast Anticancer Drug Screen. Data for the sgs1 mgt1 strain (AID 161);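 also: 0% = growth of cultures given vehicle only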; conditions: S. cerevisiae sgs1 mgt1 strain, hits give high values
In short: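 Genetically altered yeast, compound exposure, growth inhibition relative to vehicle.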

[9] = NCI Yeast Anticancer Drug Screen. Data for the CLN2oe strain (AID 163);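 also: 0% = growth of vehicle-only control cultures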; conditions: S. cerevisiae CLN2oe strain, hits give high values
In short: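 Here, growth inhibition in a cell-cycle-altered yeast strain after compound exposure was quantified against vehicle control growth.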

[10] = NCI Yeast Anticancer Drug Screen. Data for the cln2 rad14 strain (AID 165);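 also: 0% = growth equal to vehicle treated cultures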; conditions: S. cerevisiae cln2 rad14 strain, hits give high values
In short: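 Growth of compound-exposed yeast (cln2 rad14 genotype) measured and expressed as inhibition relative to vehicle.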

[11] = NCI Yeast Anticancer Drug Screen. Data for the bub3 strain (AID 167); conditions: S. cerevisiae bub3 mutant strain, hits give high values
In short: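 Steps: expose the mutant yeast strain to compound; grow alongside vehicle-treated cultures; measure growth; express inhibition against the vehicle cultures.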

[12] = NCI Yeast Anticancer Drug Screen. Data for the wt2 strain (AID 169);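 also: 0% = growth of vehicle-treated yeast cultures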; conditions: S. cerevisiae wt2 strain growth inhibition, hits give high values
In short: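 Genetically defined yeast strains from a DNA-repair/cell-cycle panel were used. Compound-exposed yeast growth was measured, and the inhibition was calculated relative to vehicle treatment.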

[13] = NCI Yeast Anticancer Drug Screen. Data for the mlh1 strain (AID 171);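 also: 0% = growth of vehicle-treated control cultures of the same strain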; conditions: S. cerevisiae mlh1 strain growth inhibition, hits give high values
In short: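 Here the genetically defined yeast mutant is grown with each compound, and the extent to which its growth falls below that of vehicle-exposed cells is reported.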

[14] = NCI Yeast Anticancer Drug Screen. Data for the sgs1 strain (AID 173);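 also: 0% = growth of vehicle-only control cultures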; conditions: S. cerevisiae sgs1 mutant, hits give high values
In short: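 Relative growth inhibition, referenced to vehicle, was determined in a yeast strain with a defined alteration affecting DNA damage repair or cell cycle control after compound exposure.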

[15] = NCI Yeast Anticancer Drug Screen. Data for the mlh1 rad18 strain (AID 175); conditions: S. cerevisiae mlh1 rad18 strain growth inhibition, hits give high values
In short: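 In this whole-cell yeast screen, a strain with altered DNA damage repair is challenged with compound, and its growth is measured against matched vehicle-treated controls.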

[16] = NCI Yeast Anticancer Drug Screen. Data for the rad18 strain (AID 177); conditions: S. cerevisiae rad18 mutant growth inhibition, hits give high values
In short: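 Screen uses a yeast strain with a defined lesion in DNA damage repair; compound effect is read as loss of growth compared to untreated vehicle cultures.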

[17] = at 5.0 µM (retest, dose inferred, filed as 0.5)
[18] = at 50.0 µM (retest, dose inferred, filed as 5.0)

Measured: growth inhibition

O=[N+]([O-])c1cc(F)c(F)cc1Sc1cc(F)c(F)cc1[N+](=O)[O-]
inactive: [1]; at 1.2 µM 6% | [1]; at 3.7 µM 37% | [2]; at 1.2 µM -4% | [2]; at 3.7 µM 8% | [3]; at 1.2 µM 30% | [3]; at 3.7 µM 68% | [4]; at 1.2 µM -4% | [4]; at 3.7 µM 3% | [5]; at 1.2 µM 6% | [5]; at 3.7 µM 27% | [5]; [17] 66% | [6]; at 1.2 µM -2% | [6]; at 3.7 µM 14% | [6]; [17] -2% | [7]; at 1.2 µM 1% | [7]; at 3.7 µM 17% | [8]; [17] 64% | [9]; at 1.2 µM -2% | [9]; at 3.7 µM 1% | [10]; [17] 27% | [11]; at 1.2 µM -3% | [11]; at 3.7 µM 5% | [11]; [17] 49% | [12]; at 1.2 µM 0% | [12]; at 3.7 µM 12% | [13]; at 1.2 µM 0% | [13]; at 3.7 µM 7% | [14]; at 1.2 µM 6% | [14]; at 3.7 µM 32% | [16]; at 1.2 µM 38% | [16]; at 3.7 µM 69%
active: [1]; at 11.0 µM 92% | [1]; at 33.0 µM 98% | [1]; at 100.0 µM 97% | [2]; at 11.0 µM 85% | [2]; at 33.0 µM 98% | [2]; at 100.0 µM 98% | [3]; at 11.0 µM 96% | [3]; at 33.0 µM 98% | [3]; at 100.0 µM 98% | [4]; at 11.0 µM 80% | [4]; at 33.0 µM 99% | [4]; at 100.0 µM 96% | [5]; at 11.0 µM 91% | [5]; at 33.0 µM 98% | [5]; [18] 98% | [5]; at 50.0 µM 98.4% | [5]; at 100.0 µM 97% | [6]; at 11.0 µM 83% | [6]; at 33.0 µM 99% | [6]; [18] 98% | [6]; at 50.0 µM 98.5% | [6]; at 100.0 µM 98% | [7]; at 11.0 µM 83% | [7]; at 33.0 µM 98% | [7]; at 100.0 µM 97% | [8]; [18] 98% | [8]; at 50.0 µM 98.3% | [9]; at 11.0 µM 75% | [9]; at 33.0 µM 99% | [9]; at 100.0 µM 95% | [10]; [18] 97% | [10]; at 50.0 µM 96.8% | [11]; at 11.0 µM 76% | [11]; at 33.0 µM 98% | [11]; [18] 97% | [11]; at 50.0 µM 98.5% | [11]; at 100.0 µM 98% | [12]; at 11.0 µM 91% | [12]; at 33.0 µM 99% | [12]; at 100.0 µM 96% | [13]; at 11.0 µM 90% | [13]; at 33.0 µM 99% | [13]; at 100.0 µM 97% | [14]; at 11.0 µM 92% | [14]; at 33.0 µM 99% | [14]; at 100.0 µM 97% | [15]; [17] 82% | [15]; [18] 97% | [15]; at 50.0 µM 98.6% | [16]; at 11.0 µM 94% | [16]; at 33.0 µM 98% | [16]; at 100.0 µM 97%
